Screening results from PubChem.
Compounds with a hit are over-represented: about 19% of the library has one in this group of screens.
HT1080NT lethal: kills 2HG-producing HT-1080-NT fibrosarcoma cells; Potency, µM (top dose mostly 46.1 µM), for inactives: at the highest dose activity, negative = less viability, usual class: cytotoxic; HT-1080-NT fibrosarcoma viability, CellTiter-Glo ATP luminescence, 48 h; 1.6% of 360,000 active; AID 686970;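 note: NT is the 2HG producing partner of a matched IDH1 knockdown line; potency is the fitted concentration of half-maximal effect; 0% = DMSO-treated cells and -100% = media-only wells without cells; nearly all actives have a fitted effect of over 55% in size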
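Read-out is CellTiter-Glo luminescence after 10 minutes at room temperature, following 48 hours' compound treatment of HT-1080-NT cells (750 cells/well, RPMI, 5% FBS, 37 degrees C).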
HT1080 IDH1KD tx: kills HT-1080 cells with IDH1 knockdown. 2% of 360,000 active. AID 686971. HT-1080 IDH1 knockdown viability, ATP luminescence, 48 h. Potency, µM (highest dose often 46.1 µM), for inactives: at the highest dose activity, negative = toxicity, most hits filed as cytotoxic;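 note: potency is the fitted concentration of half-maximal effect; 0% = DMSO wells and -100% = cell-free medium wells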
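HT-1080-IDH1KD cells (IDH1 knocked down), 750/well in RPMI with 5% FBS, treated with compound 48 h at 37 degrees C. Viability by CellTiter-Glo luminescence, normalised to DMSO and no-cell wells; concentration-response curves classed.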
TDP1 cell noCPT: qHTS for Inhibitors of human tyrosyl-DNA phosphodiesterase 1 (TDP1): qHTS in cells in absence of CPT; Potency, µM (highest dose often 46.2 µM), inactives show top-dose activity change, negative = growth inhibition, most hits filed as inhibitors; DT40 Tdp1-/- hTDP1 cells, no CPT, ATP luminescence, 48 h; 15% of 420,000 active; AID 686978, 2013; note: potency is the fitted concentration of half-maximal effect; nearly all actives have a fitted effect of over 55% in size
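Camptothecin absent (DMSO only). Human TDP1-complemented DT40 knockout cells, 400 cells/well, 37 °C for minimum 48 hr; ATP measured via CellTiter-Glo, 30 min dark incubation, luminescence.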
IL-1B inflam inh: inflammasome signaling inhibition, IL-1 beta readout. 4.7% of 360,000 active. AID 743279. activity change, % at 57.5 µM. THP-1 LPS/ATP IL-1B secretion, AlphaLISA, 16 h; stronger effect = lower value; in the data active = activity change below about -50%; inconclusive = mostly about -30% to -49%
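THP-1 cells pretreated 1 hr with compounds (up to 57.5 uM final), then stimulated with LPS (250 ng/mL final) plus ATP (1.25 mM final); secreted IL-1B measured by AlphaLISA after 16 hr, decreased signal indicating inhibition.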
DT40 TDP1 CPT: DT40-hTDP1 cell growth loss with CPT; chicken DT40 Tdp1-/-;hTDP1 cells + 20 nM CPT, ATP luminescence, 48 h; 12% of 420,000 active; Potency, µM (doses to about 46.2 µM), without a hit: at the highest dose activity change, negative = growth inhibition, hits mostly inhibitors; note: potency is the fitted concentration of half-maximal effect; nearly all actives have a fitted effect of over 55% in size
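Cell growth measured by CellTiter-Glo luminescence after a minimum 48 h, 37 C compound exposure with 20 nM CPT in Tdp1-knockout DT40 cells stably expressing hTDP1, seeded 400/well; qHTS titration format.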
Active calls of the source: *; i = inactive; ? = inconclusive; / = not tested or not shown; [ ] = another dose, or the depositor's remark. Unless noted, calls come from the whole dose curve; as a rule, active = well fitted curve in the direction sought with a large enough effect; inconclusive = small, poorly fitted or top-dose-only effect, or another doubt; inactive = no such curve, though single readings can be large; an effect the other way counts as inactive or inconclusive. Unless noted, % is set by controls: 0 for no effect and ±100 for the full control effect.

SMILES	HT1080NT lethal	HT1080 IDH1KD tx	TDP1 cell noCPT	IL-1B inflam inh	DT40 TDP1 CPT
CC1=C(C(=O)Nc2ccc(C)cc2C)C(c2cccs2)n2nc(SCc3ccccc3Cl)nc2N1 (stereo not given)	/	/	6.5µM*	/	10µM*
Cc1cc(=O)[nH]c(N/N=C/c2ccc(F)cc2)n1	25%	21%	0%	-1	0%
O=C(c1ccccc1)c1ccc(OCC(O)CNC2CCCc3ccccc32)cc1 (stereo not given)	-2%	-1%	?	17	16µM*
Cc1cccc(C(O)c2ncc(-c3ccc(C(F)(F)F)cc3)[nH]2)c1C (stereo not given)	4%	-12%	?	21	?
CC(=O)Oc1ccc(/C=N/NC(=O)CCSc2ccccc2)cc1	-4%	-5%	18µM*	48	?
COc1ccc2c(c1)CCc1c(C(=O)Nc3c(C)nn(Cc4ccc(Cl)cc4)c3C)noc1-2	/	/	21µM*	/	21µM*
CN(CC(=O)NCC1CCCO1)S(=O)(=O)c1ccc(Br)cc1 (stereo not given)	-2%	-1%	4%	0	-1%
Cc1nc2ccc(F)cc2cc1C(=O)NC(C)C	-1%	6%	-13%	37	-10%
COc1ccccc1/C=C1\SC(=S)N(CCC(=O)Nc2ccc(C(=O)O)c(O)c2)C1=O	0%	4%	-10%	17	20%
CC1(Cc2ccccc2Cl)C(=O)Nc2ccc(OC(F)(F)F)cc21 (stereo not given)	?	29µM*	?	-10	23µM*
CC(C)(C)C(=O)c1sc(Nc2ccccc2)nc1N	-8%	?	?	-71*	?
CC(C)(C)c1ccc(/C=C2\Oc3cc(O)ccc3C2=O)cc1	?	?	?	-74*	21µM*
Cc1ccc(CNCCCSc2nc(C)cc(C)n2)cc1	-10%	-8%	?	?	?
Cc1cc(OCC(=O)NC2CC(C)(C)NC(C)(C)C2)c(C)cc1Br	-4%	-24%	13µM*	i	?
COc1ccc(CN=C2NC(=O)CC(C(=O)Nc3ccc(Cl)cc3)S2)cc1 (stereo not given)	?	?	13µM*	-16	21µM*
CCC(CC)C(=O)N(C)c1c(C)nc2c(OCc3ccc(Cl)cc3)cccn12	?	?	?	11	8.2µM*
N#Cc1sc2nc(-c3ccccc3)cc(-c3ccco3)c2c1N	-7%	-4%	?	-9	18µM*
COc1ccccc1N1CCN(S(=O)(=O)c2cc(C(=O)Nc3ccc(Oc4ccccc4)cc3)ccc2F)CC1	/	/	5.8µM*	/	3.3µM*
O=C(Nc1ccc(OC(F)(F)F)cc1)C1CCCN(C(=O)c2ccc(Cl)cc2)C1 (stereo not given)	-25%	-22%	12µM*	-28	16µM*
CCOC(=O)c1c(C)[nH]c(C(=O)OC(C)C(=O)Nc2ccccc2OC)c1C (stereo not given)	-29%	?	?	-2	16µM*
CCCN1CNC(=S)N(c2cc(C)ccc2C)C1	-5%	-13%	-9%	-16	-6%
CCN1C(=O)N[C@@H](c2cccc(F)c2)C(C(C)=O)=C1C	19%	9%	-22%	21	-28%
O=C(c1cccc(OC2CCN(Cc3ccc(F)cc3Cl)CC2)c1)N1CCCC1	-12%	-3%	?	14	21µM*
COc1ccc(C(NC(=O)C(C)C)c2c(O)ccc3ccccc23)cc1 (stereo not given)	?	?	?	8	?
C#Cc1ccc2c(c1)COc1c3ccccc3nn1-2	-4%	-6%	?	-7	10µM*
SMILES	HT1080NT lethal	HT1080 IDH1KD tx	TDP1 cell noCPT	IL-1B inflam inh	DT40 TDP1 CPT
CC(C)n1c(N2CCN(C(=O)c3cccs3)CC2)nc2ccccc21	-3%	-3%	23µM*	-9	?
Cc1cccc(Oc2sc(C(=O)c3ccccc3)c(N)c2C#N)c1	?	?	?	-86*	?
O=C(CNC(=O)c1ccc2c(c1)S(=O)(=O)N=C1CCCCCN12)Nc1ccc(F)c(F)c1	1%	-2%	?	-2	-19%
CCOc1ncccc1C(=O)NNC(=O)c1ccc(NS(=O)(=O)c2cccs2)cc1	-2%	-10%	0%	5	1%
COc1ccc2c(CN3CCN(c4ccccc4F)CC3)cc(=O)oc2c1	29%	11%	?	9	?
Cc1cccc(N2C(=NC(=O)c3ccccc3)SC3CS(=O)(=O)CC32)c1 (stereo not given)	-1%	-5%	2%	-7	-12%
COc1cccc(C(=O)N2CCc3c(C(=O)NC(C)c4ccco4)c(OC)cc(=O)n3CC2)c1OC (stereo not given)	/	/	1%	/	9%
COc1ccncc1-c1ccc(C2=CC(=O)CC(C)(C)C2=O)cc1	0%	-7%	?	13	?
Fc1cccc(Cl)c1Cn1ncc2ccccc21	10%	0%	20%	27	-3%
COc1ccc(C2C(=O)N(C3CCC(C)CC3)CC(=O)N2C2CCCC2)cc1OC (stereo not given)	/	/	-4%	/	2%
Cn1c(=O)n(C)c2cc(NS(=O)(=O)c3ccc(Cl)cc3)c(NCc3ccccc3)cc21	/	/	13µM*	/	10µM*
O=C(c1ccco1)N1CCN(Cc2nc3ccc([N+](=O)[O-])cc3c(=O)n2-c2ccccc2F)CC1	-12%	-14%	8.2µM*	70	?
CC1CCN(Cc2c(C(=O)N/N=C/c3cccc(Cl)c3)nnn2-c2nonc2N)CC1	4%	-8%	?	20	?
COc1ccc(C(=O)NCc2cn3ccc(C)cc3n2)cc1	/	/	-4%	/	-4%
O=C(Nc1ccc(F)cc1)C1CCN(C(=O)c2ccc(F)cc2)CC1	-3%	-2%	1%	2	-1%
O=C1COc2ccc(-c3cc(-c4ccc(Cl)cc4)c4c(n3)-c3ccccc3OC4)cc2N1	/	/	2.3µM*	/	1µM*
O=C1CC(Sc2nnnn2-c2ccccc2)C(=O)N1c1cccc(Cl)c1 (stereo not given)	?	?	3.7µM*	-7	1.3µM*
CCN(CC)C(=O)CSc1nc2sc3c(c2c(=O)n1CCOC)CCC3	10%	2%	-25%	6	10%
COc1cc(CNCCN2CCOCC2)ccc1OCc1ccc(Cl)cc1	?	?	?	?	18µM*
CCOC(=O)Cc1ccc(Nc2nc(NCc3cccs3)nc3ccsc23)cc1	?	0%	21µM*	-84*	21µM*
